Screens from PubChem BioAssay.
Beta apoptosis: beta cell apoptosis inhibition. INS-1E cytokine-induced death, ATP luminescence, 48 h; percent of positive-control rescue, neutral wells zero. protection from apoptosis, % (concentration not given with the values). 300,000 compounds, 0.8% hits;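 active means Every replicate reaches about 75%, or at least half do and their mean reaches it too, limit read from the data; inconclusive means At least half of replicates reach the limit but their mean does not; inactive means Under half of replicates reach the limit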;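 further: higher means more ATP so stronger rescue from cytokine killing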
Mdm2-MdmX inh: disrupts the human Mdm2-MdmX interaction. O15151+Q00987. SaOS-2 split-luciferase Mdm2/MdmX complementation, luminescence. inhibition, % at 8 µM. 330,000 compounds, 3% hits. AID 485346;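 active means inhibition of at least 50% at 8 µM in the primary screen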
Target sequence (O15151 whole entry, looked up): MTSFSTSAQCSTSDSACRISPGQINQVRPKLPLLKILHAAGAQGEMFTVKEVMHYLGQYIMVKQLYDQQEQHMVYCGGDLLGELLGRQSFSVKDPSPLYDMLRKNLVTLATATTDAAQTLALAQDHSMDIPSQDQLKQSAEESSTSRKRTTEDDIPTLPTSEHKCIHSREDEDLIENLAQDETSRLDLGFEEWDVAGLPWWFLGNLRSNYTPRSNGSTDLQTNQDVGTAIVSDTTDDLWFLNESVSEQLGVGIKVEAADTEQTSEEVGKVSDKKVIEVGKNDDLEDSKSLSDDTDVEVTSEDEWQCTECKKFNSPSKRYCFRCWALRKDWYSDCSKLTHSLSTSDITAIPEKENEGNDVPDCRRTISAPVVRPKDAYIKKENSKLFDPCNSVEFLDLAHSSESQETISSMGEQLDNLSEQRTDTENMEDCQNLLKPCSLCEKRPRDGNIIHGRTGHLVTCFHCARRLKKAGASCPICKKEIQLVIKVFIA
Target sequence (Q00987 whole entry, looked up): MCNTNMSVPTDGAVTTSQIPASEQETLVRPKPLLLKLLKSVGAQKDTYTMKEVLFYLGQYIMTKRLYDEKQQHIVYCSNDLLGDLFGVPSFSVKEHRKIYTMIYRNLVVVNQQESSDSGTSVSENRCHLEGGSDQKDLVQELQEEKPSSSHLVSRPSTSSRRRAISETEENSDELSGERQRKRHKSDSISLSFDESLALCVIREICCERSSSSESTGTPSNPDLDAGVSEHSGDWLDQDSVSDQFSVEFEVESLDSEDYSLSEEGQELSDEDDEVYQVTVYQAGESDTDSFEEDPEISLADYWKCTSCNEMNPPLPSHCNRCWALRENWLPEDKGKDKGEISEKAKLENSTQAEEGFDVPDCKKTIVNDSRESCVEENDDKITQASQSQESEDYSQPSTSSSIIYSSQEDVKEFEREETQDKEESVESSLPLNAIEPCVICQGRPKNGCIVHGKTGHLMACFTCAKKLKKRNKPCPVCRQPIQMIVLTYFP
A1 inh: inhibitors of the anti-apoptotic protein A1, read as caspase activation | caspase activation, % (concentration not given with the values) | MEF A1-2A-BIM cells, Caspase-Glo 3/7 luminescence, 3 h; percent of clofoctol response, vehicle zero | AID 2462 | 330,000 compounds, 0.066% hits;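 active means over half of replicate activation scores above 10%, or exactly half above 10 with the replicate mean above 10; inconclusive means replicate mean below 10 yet half the replicates above 10; inactive means over half of replicates below 10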
CSC inhib: blocks cancer stem cells. cancer stem cell-like cells viability, luminescence. 300,000 compounds, 1.1% hits. inhibition, % at 7.5 µM. AID 2717; in the data active means inhibition above about 75%; inconclusive means no clear call, values can overlap the other calls; tested in HMLE shEcad cells
aSyn 5UTR inh: 5' untranslated region of α-synuclein, MLPCN primary screen | alpha-synuclein 5'UTR reporter, inhibitor activity | 300,000 compounds, 0.82% hits | inhibition, % (tested at 7.5 µM); in the data active means inhibition above about 60%; inconclusive means no clear call, values can overlap the other calls;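 further: H4 neuroglioblastoma cells stably carrying SNCA 5'UTR luciferase fusion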
Of the large screens only hits and unclear results are named; the others gave an inactive call. A selection: hits, their analogues and other compounds. The true share with any hit is near 4.1%.

Cc1ccc(C2C=C(c3ccccc3OC(F)F)Nc3ncnn32)cc1 (stereo not drawn)	none
CC[n+]1c(/C=C2\Sc3ccccc3N2C)ccc2cccc(C)c21	aSyn 5UTR inh 116 (no result: Beta apoptosis, Mdm2-MdmX inh, A1 inh, CSC inhib)
O=C(NC(=S)NCc1ccccc1)C1CC1	none
COc1ccc(Cc2nc(-c3ccc(NC(=O)c4cccnc4)cc3)no2)cc1	Beta apoptosis 107, aSyn 5UTR inh 75
Cc1ccc(C(=O)NC(=S)/C=C2\N(C)c3ccccc3C2(C)C)cc1	Beta apoptosis 93.7
CCOC(=O)c1[nH]c(C)c(C(=O)OCC(=O)NCc2ccc(OC)c(OC)c2)c1C	none (no result: aSyn 5UTR inh)
Cc1ccc(S(=O)(=O)N2CCOCC2)cc1C(=O)OCC(=O)c1c(N)n(C)c(=O)n(C)c1=O	none (no result: aSyn 5UTR inh)
O=C(O)COc1ccccc1/C=C1\C(=O)Nc2ccc(Br)cc21	A1 inh 5.3
Cc1ccc(S(=O)(=O)NCC2CCC(C(=O)N3CCN(C)CC3)CC2)cc1 (stereo not drawn)	none
O=C(c1ccccc1)c1c2c(cc3sc4ccccc4[n+]13)-c1cccc3cccc-2c13	Beta apoptosis 98.4 (no result: Mdm2-MdmX inh, aSyn 5UTR inh)
CC(C)(C)N1CC(C(=O)Nc2ccc(C#N)cc2)CC1=O (stereo not drawn)	none
COc1cc(CNCCO)cc(Cl)c1OCc1ccccc1Cl	none
CC(=O)Nc1ccc(NC2=C/C(=N/S(=O)(=O)c3cccs3)c3ccccc3C2=O)cc1	Beta apoptosis 101.1, aSyn 5UTR inh 82.6
CCCc1ccc(-c2cc(NC(=O)CSc3nnc(N)s3)n(-c3ccccc3)n2)cc1	CSC inhib 85
COc1cc(C(=O)NCC(c2cccs2)N2CCOCC2)c([N+](=O)[O-])cc1OC (stereo not drawn)	none
COc1ccc(-c2nc(-c3ccncc3)no2)cc1	none (no result: Mdm2-MdmX inh)
COc1cc2c(cc1OC)C(c1ccc(Br)cc1)NCC2 (stereo not drawn)	aSyn 5UTR inh 63.3
O=C(c1ccco1)N1CCN(Cc2nnc(-c3cccc(Cl)c3)o2)CC1	none
COc1cc2c(cc1OC)CN(C(=O)CSc1ccccc1C)CC2	none (no result: aSyn 5UTR inh)
c1ccc(-c2cn3nc4c(nc3n2)CCCC4)cc1	aSyn 5UTR inh 109.3
COc1ccc(C(NC(C)=O)c2nccc3cc(OC)c(OC)cc23)cc1OC (stereo not drawn)	none (no result: Beta apoptosis, CSC inhib)
COc1cccc(/C=N/Nc2nc3ccccc3n3cnnc23)c1O	Beta apoptosis 119
CCC(C)(C)c1ccc(Oc2ccc(N)cc2)cc1	aSyn 5UTR inh 127 (no result: Beta apoptosis, Mdm2-MdmX inh, A1 inh, CSC inhib)
CCN(CC)c1ccc2c(O)cc(=O)oc2c1	none
Nc1c(C(=O)O)sc2nc(-c3ccccc3)c3c(c12)CCCC3	none
CN1/C(=C\C(=O)c2cncc(Br)c2)C(C)(C)c2ccccc21	Beta apoptosis 101
c1ccc(-c2ncc3c(ccc4ccccc43)n2)cc1	aSyn 5UTR inh 68 (no result: CSC inhib)
NC(=O)C1CCN(c2nc(-c3cccc(Cl)c3)cs2)CC1	none (no result: aSyn 5UTR inh)
O=c1cc(-c2ccccc2Cl)oc2cc(O)cc(O)c12	none
Cc1ccc(S(=O)(=O)N2[C@@H](c3ccc(C(C)(C)C)cc3)C(C(=O)O)=CC[C@H]2c2cccc(Cl)c2)cc1	CSC inhib 138 (no result: aSyn 5UTR inh)
CC[C@@H]1CC=C[C@H]2[C@H]1C(=O)N(Cc1ccccc1)[C@H]2c1ccc(OC)c(Cl)c1	CSC inhib 76.6
CCCCCCc1cc2cc(S(=O)(=O)c3ccc(C)cc3)c(=O)oc2cc1O	CSC inhib 89
O=C(Nc1c2c(nn1-c1ccc([N+](=O)[O-])cc1)CS(=O)(=O)C2)c1ccco1	none
Cc1ccc(N/N=C(\Cc2nc3ccccc3[nH]2)c2ccccc2)cc1	CSC inhib 91.6 (no result: Mdm2-MdmX inh, aSyn 5UTR inh)
CCOc1cc(C)c(S(=O)(=O)Nc2ccc3cn[nH]c3c2)cc1C	Beta apoptosis 89.1
COc1ccccc1CCC(=O)N1CCN(S(=O)(=O)c2cccc(F)c2)CC1	none
CN1/C(=C\C(=O)c2ccco2)C(C)(C)c2ccccc21	Beta apoptosis 99
COC(=O)c1cc(-c2ccc(Br)cc2)on1	none
O=C(N/N=C\c1cn(-c2ccccc2)nc1-c1ccccc1)c1ccc(Br)o1	Beta apoptosis 110
Cc1cccc(OCC(=O)Nc2ccccc2N2CCCC2)c1C	CSC inhib 80
COc1cc(CN2CCc3ccccc3C2)ccc1O	Beta apoptosis 142, A1 inh 33
Nc1c(C(O)(C(F)(F)F)C(F)(F)F)cc(C(O)(C(F)(F)F)C(F)(F)F)c2ccccc12	CSC inhib 124.3
COc1ccc(-c2nc(-c3cccs3)no2)cc1	aSyn 5UTR inh 82.6
NC1=NC[C@H](Cc2ccc(O)cc2)N1CCc1cc(C(F)(F)F)cc(C(F)(F)F)c1	none
CCN(CC)CCNCc1ccc(-c2ccc(Cl)cc2)o1	CSC inhib 78.8
COC(=O)[C@H](CC(C)C)N(Cc1ccccc1)S(=O)(=O)N(Cc1ccccc1)[C@@H](CC(C)C)C(=O)OC	Beta apoptosis 121 (no result: aSyn 5UTR inh)
COc1ccc(CN(C)C(=O)CSc2nnc(C3CC3)n2C2CC2)cc1	none (no result: Beta apoptosis, A1 inh, CSC inhib, aSyn 5UTR inh)
O=C(N=Nc1c(O)n(Cc2ccccc2)c2ccccc12)c1cc2ccccc2cc1O	Beta apoptosis 83.8 (no result: Mdm2-MdmX inh)
COc1ccc(NC(=O)c2cnn(-c3ccccc3)c2C)cc1	none
O=C(CC12CC3CC(CC(C3)C1)C2)Nc1nncs1	none
Cc1ccc(/C=C2/NC(=O)N(Cc3ccccc3)C2=O)o1	none
CCCCCCSc1ccc(-c2nc3cnccn3c2NCCCC)cc1	CSC inhib 105 (no result: aSyn 5UTR inh)
Cc1ccccc1C(=O)Nc1nnc(-c2ccco2)s1	aSyn 5UTR inh 65.1
O=C(CSc1n[nH]c(-c2ccccn2)n1)Nc1ccc(F)cc1	aSyn 5UTR inh 73 (no result: Beta apoptosis)
CCCOc1ccc2cc(-c3ccccn3)c(=O)oc2c1	aSyn 5UTR inh 77
C=CCOc1ccc(C(=O)c2ccccc2)c(OCC(=O)NC2(C#N)CCCC2)c1	none
O=C(c1cccc(S(=O)(=O)N2CCc3ccccc32)c1)N1CCCC(C(F)(F)F)C1 (stereo not drawn)	none
COc1ccc(CNC(=O)COc2ccc(F)cc2)cc1	none
CC(C)N(Cc1ccccc1)C(=O)CN1c2cccc3cccc(c23)S1(=O)=O	none (no result: aSyn 5UTR inh)
Cc1ccc(NC(=O)c2ccc(S(=O)(=O)NCc3cccnc3)cc2)c(C)c1	none
Cc1ccc(SC2=C(Sc3ccc(C)cc3)C(=O)c3ccccc3C2=O)cc1	CSC inhib 78
CC(C)(C)c1ccc(Oc2ccc(N)cn2)cc1	aSyn 5UTR inh 87
Cc1ccc(NC(=O)Cn2c(O)c(N=NC(=O)c3cc4ccccc4cc3O)c3ccccc32)cc1	Beta apoptosis 102.5, CSC inhib 98.5 (no result: Mdm2-MdmX inh, aSyn 5UTR inh)
CCCCn1c(N)c(N(CCC(C)C)C(=O)C2CC(=O)N(CCc3ccc(OC)c(OC)c3)C2)c(=O)[nH]c1=O (stereo not drawn)	none
COc1cccc(/C=N/Nc2nccnc2Cl)c1O	aSyn 5UTR inh 90 (no result: Beta apoptosis, A1 inh, CSC inhib)
COc1ccc(-c2[nH]c(-c3ccc(C(=O)O)cc3)nc2-c2ccccc2)cc1	none
